GC-A act: GC-A (human) enzyme activation | HEK293 GC-A cells, cGMP TR-FRET, EC30 ANP; 0% at EC30 ANP, 100% saturating ANP | activation, % at 10 µM | 370,000 tested, 0.14% active | AID 1671463; in the data active = activation above about 40%
Target sequence (P16066 whole entry, looked up): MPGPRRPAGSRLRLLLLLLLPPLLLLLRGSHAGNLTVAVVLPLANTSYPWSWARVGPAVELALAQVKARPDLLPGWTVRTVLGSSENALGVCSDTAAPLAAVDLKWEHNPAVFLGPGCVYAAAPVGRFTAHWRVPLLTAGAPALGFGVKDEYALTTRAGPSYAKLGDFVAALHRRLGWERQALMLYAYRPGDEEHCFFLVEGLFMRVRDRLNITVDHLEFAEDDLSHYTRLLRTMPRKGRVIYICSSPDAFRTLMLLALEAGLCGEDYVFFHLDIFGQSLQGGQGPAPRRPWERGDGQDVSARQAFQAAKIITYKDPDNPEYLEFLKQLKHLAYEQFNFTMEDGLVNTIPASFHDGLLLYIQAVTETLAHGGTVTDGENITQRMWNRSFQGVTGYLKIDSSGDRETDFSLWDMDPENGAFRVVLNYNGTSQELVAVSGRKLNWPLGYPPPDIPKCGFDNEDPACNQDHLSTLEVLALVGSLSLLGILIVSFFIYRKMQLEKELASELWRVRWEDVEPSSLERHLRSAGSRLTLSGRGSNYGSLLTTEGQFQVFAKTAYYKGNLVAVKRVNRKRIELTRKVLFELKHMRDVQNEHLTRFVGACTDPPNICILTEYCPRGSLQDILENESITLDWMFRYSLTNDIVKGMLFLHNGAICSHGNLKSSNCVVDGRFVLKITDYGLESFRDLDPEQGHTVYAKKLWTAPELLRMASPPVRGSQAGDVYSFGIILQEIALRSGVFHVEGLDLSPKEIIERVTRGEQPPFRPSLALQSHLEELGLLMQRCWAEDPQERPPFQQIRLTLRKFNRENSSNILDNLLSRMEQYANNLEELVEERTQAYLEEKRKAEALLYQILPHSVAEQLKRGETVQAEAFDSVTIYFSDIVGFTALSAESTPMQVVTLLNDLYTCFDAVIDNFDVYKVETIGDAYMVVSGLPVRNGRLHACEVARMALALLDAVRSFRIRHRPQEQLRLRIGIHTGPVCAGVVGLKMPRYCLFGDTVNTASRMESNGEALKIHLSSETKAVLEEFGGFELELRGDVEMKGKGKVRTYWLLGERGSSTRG
GC-B act: GC-B (human) receptor activation; 370,000 tested, 0.11% active; activation, % at 10 µM; AID 1920062; HEK293-GC-B cells, CNP EC30, cGMP TR-FRET; 0% at EC30 CNP, 100% saturating CNP;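 active = activation at 10 µM reaching about 35% in either raw or pattern-adjusted values, limit read from the data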
PG9 Ab binder: binds the HIV-1 gp120 antibody PG9; TR-FRET gp120-PG9 antibody binding; inhibition, % at 6.7 µM; 360,000 tested, 0.43% active; AID 624416; in the data active = inhibition above about 8.5%
Rev-erbA mod: modulators of human Rev-erb alpha DNA binding | P20393 | Rev-erbα–FITC-DNA binding, fluorescence polarization, 90 min | activity, % at 10 µM | 370,000 tested, 0.79% active | AID 1259318;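 active = activity above about 14%, limit read from the data; passing the limit was not always enough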;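 note: 0% = DMSO wells with 35 nM protein and 100% = DMSO wells with 750 nM protein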
V-ATPase pH: alters yeast V-ATPase proton transport; 350,000 tested, 0.37% active; response, % at 10 µM; S. cerevisiae, pHLuorin cytosolic pH fluorescence; in the data active = response mostly above about 7.3%, no sharp cut-off; inactive = mostly below about 5.4%; note: actives read high
Rev-erbA confirm: confirmation of modulators of human Rev-erb alpha DNA binding. shares compounds with Rev-erbA mod. Rev-erb alpha FITC-DNA binding, fluorescence polarization, 90 min. activation, % at 25 µM. 3,000 tested, 61% active;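 active = activation at or above a set limit, or at least 3 SD above the negative control mean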;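 note: 0% = 35 nM protein with DMSO and 100% = 750 nM protein high control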
RORg counter: RORgamma DNA-binding activity, dose-response counter-screen. shares compounds with Rev-erbA mod. purified RORgamma protein-FITC-DNA binding, fluorescence polarization. IC50, µM. 910 tested, 8% active. AID 1259320;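 active = Compounds whose fitted half-maximal concentration for disrupting protein-DNA binding is below 10 micromolar; the record names Rev-erb in its text, so the target is in doubt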
Starred values were filed as active, the others as inactive; i = inactive; x = no result given. The list is not random: actives were taken first. Their share in the collection is about 1.6%.

SMILES	GC-A act	GC-B act	PG9 Ab binder	Rev-erbA mod	V-ATPase pH	Rev-erbA confirm	others
CCOc1ccc(-c2cc(C(=O)OC)nc3c2c(=O)n(C)c(=O)n3C)cc1	1.4	-1.3	0.6	38.9*	-1.0	0.3
Cc1c(O)ccc2c3c(c(=O)oc12)CCCC3	5.7	2.6	2.7	-1.9	1.9	x
O=C(O)Cc1ccc(NC(=O)c2ccc3c(c2)C(=O)N(Cc2ccccc2)C3=O)cc1	-1.4	-0.9	-1.9	-3.0	1.3	x
CC(=O)OCC(=O)[C@@]1(O)CCC2C3CCC4=CC(=O)CC[C@]4(C)C3C(=O)C[C@@]21C (stereo partly specified)	x	x	x	-1.2	x	x
O=C(NCCc1c[nH]c2ccccc12)OCc1cn(Cc2cccc(F)c2)nn1	1.9	1.3	x	-8.3	x	x
O=c1c2ccccc2nc2sc(Nc3cccc(Cl)c3)nn12	32.0	9.1	6.5	127.5*	0.0	87.7*	RORg counter=>40
COc1ccccc1OCC(=O)Nc1cccc(-c2nnc(-c3ccco3)o2)c1	-0.2	8.4	-0.5	6.4	0.8	x
Cc1ccc2nc(-c3ccc(NC(=O)CN4C(=O)NC(C)(c5ccc(OC(F)F)cc5)C4=O)cc3)sc2c1 (stereo unspecified)	6.8	-1.0	4.3	24.1*	3.1	7.8
Cc1ccc(C)c(NC(=O)CN(C)C(=O)c2ccc(-c3cccc(C(F)(F)F)c3)o2)c1	-5.7	-0.8	6.0	21.9*	-1.8	22.8*
O=C(COC(=O)c1sc2cc(F)ccc2c1Cl)Nc1ncc(Cl)cc1Cl	0.9	-4.1	-1.7	64.0*	-4.4	36.7*	RORg counter=>40
CCc1nnc(NC(=O)CSc2nc(-c3ccc(F)cc3)cc(-c3ccccc3)c2C#N)s1	8.8	-2.3	-0.2	37.7*	-0.9	15.7
CCCCNC(=O)C[C@H]1C[C@@]2(C(=O)OC)C(=C[C@H](C3CCCC3)O[C@@H]2C)N(Cc2ccco2)C1=O	-8.5	-9.2	x	4.1	x	x
Cc1nc(N2CCN(C(=O)COc3ccccc3C)CC2)c2c3c(sc2n1)CCCC3	-7.0	-8.9	x	-4.1	x	x
C[C@H](O)[C@@H]1CN2CCc3ccc(-c4ccc5c(c4)OCO5)cc3[C@@H]2C[C@@H]1N(C)C(=O)Nc1ccccc1	-3.7	-5.7	x	-3.0	x	x
COc1ccc(CN2C[C@]3(C=C(C)Cn4c(=O)n(-c5ccccc5)c(=O)n43)N(C(=O)OCc3ccccc3)C2=NC(=O)c2ccccc2)c(OC)c1	-2.5	3.6	x	1.6	x	x
C=C(C)CSc1nc(N)c(C#N)c(-c2ccc(C)cc2)c1C#N	7.0	-5.1	-2.5	23.7*	-3.9	18.2*
CCOc1ccc(C)cc1-n1nc2ccccc2n1	1.4	-9.2	1.6	1.2	-4.0	x
O=C(CSc1nc(C2CCCCC2)nc2ccccc12)NCc1ccc2c(c1)OCO2	-9.0	-5.2	0.2	19.6*	0.6	15.9
CC(C)C[C@@H]1COc2cc(NCCO)ccc2S(=O)(=O)N1	2.9	4.3	0.2	4.0	x	x
COc1ccc(CN2CCN(CCc3ccccc3)C(CCO)C2)c(O)c1 (stereo unspecified)	-2.2	1.3	4.5	16.1*	-0.8	-0.8
CCOC(=O)c1nn(-c2ccc(F)cc2)c(=O)cc1OCC(=O)Nc1ccc(OCC)cc1	-4.6	-2.5	-0.5	19.2*	-4.8	-13.8
Cc1ccnc(NC(=S)N2CC3CN(c4cccc(C(F)(F)F)c4)CC3C2)c1 (stereo unspecified)	-5.8	0.0	x	-5.3	x	x
CN1/C(=C\C=C2/C(=O)Oc3ccccc3C2=O)C(C)(C)c2ccccc21	7.1	6.8	-1.7	58.8*	x	53.4*	RORg counter=>40
CCCC[C@H](C(=O)N(C)c1ccccc1)[C@@H](O)c1ccc(Cl)cc1	-27.1	-25.4	x	-0.6	x	x
CCCCOC(=O)CSc1nc(N)c(C#N)c(-c2ccc(OCC)cc2)c1C#N	-20.4	23.3	0.2	49.1*	-3.9	35.5*	RORg counter=>40
SMILES	GC-A act	GC-B act	PG9 Ab binder	Rev-erbA mod	V-ATPase pH	Rev-erbA confirm	others
COc1ccc(C(=O)N=c2sc3ccccc3n2C)cc1	0.8	-3.5	2.4	51.9*	-1.2	23.1*
CC(=O)c1sc(NC(=O)c2oc3ccc(F)cc3c2C)nc1C	-1.4	2.1	0.3	53.8*	-0.1	45.9*	RORg counter=>40
COc1ccc(N2CCN(c3oc(-c4ccc(OC)c(OC)c4)nc3C#N)CC2)cc1	-2.5	5.8	0.3	58.0*	0.8	-1.4
O=C(/C=C1\OCc2ccccc21)c1ccccc1	2.0	-1.6	0.8	13.4*	x	-3.7
CCNC(=O)NC(=O)C(C)OC(=O)c1oc2ccc(OC)cc2c1C (stereo unspecified)	1.2	1.3	1.2	23.4*	-0.6	12.4
COc1ccccc1N1C(=O)c2cccc3c(N(C)CCO)ccc(c23)C1=O	5.8	6.8	-4.5	29.9*	-12.3	36.7*	RORg counter=>40
C=CCN(CC#CC1=CCCCC1)Cc1ccc(OC)cc1OC	0.9	-4.2	x	4.7	x	x
COc1ccc(S[C@]2(C(=O)N3CCOCC3)CC(=O)N(c3ccc(OC)cc3)[C@@H]2c2ccc(OC)cc2)cc1	-7.2	-7.2	x	6.2	x	x
C=CCc1c(C)c(C#N)c2nc3ccccc3n2c1N1CCCCC1	-5.2	-2.0	-2.8	42.9*	-1.1	5.8
CN(C)c1ccc(C=Cc2nccc3ccccc23)cc1	11.1	-14.6	-2.9	302.6*	x	345.7*	RORg counter=>40
O=c1c2ccc(F)cc2nc2sc(Nc3ccc4c(c3)CCC4)nn12	3.5	-7.1	x	74.0*	x	1.6
Clc1ccc(-n2c(SCc3cccc4ccccc34)nnc2-c2cccnc2)cc1	-12.4	-11.3	x	4.8	x	x
O=C(COc1ccc(Cl)cc1)Nc1cccc(-c2ccc(N3CCOCC3)nn2)c1	2.0	0.6	4.8	19.6*	1.8	11.5
CC(=O)c1sc(NC(=O)c2ccc(F)cc2)nc1-c1ccccc1	-1.5	-0.5	4.0	17.9	-1.3	x
Cc1ccc2nc(NC(=O)c3ccc4ncsc4c3)sc2c1	4.9	-7.9	0.6	34.2*	-4.2	23.9*
COc1cc(C=Nn2c(-c3n[nH]c4c3CCC4)n[nH]c2=S)ccc1OCc1ccccc1	-5.8	-5.5	x	-1.2	x	x
CCOc1cc2[nH]c(=S)n(CCC(=O)NCc3ccco3)c(=O)c2cc1OCC	4.4	-3.1	1.6	27.3*	0.4	-0.7
COc1ccc(CNC(=O)CSc2nnnn2C)cc1OC	0.6	-0.3	-2.0	31.5*	-1.6	-1.6
N#C/C(=C/C1=C(N2CCOCC2)C(=C/c2ccc(Cl)cc2)/CC1)C(=O)Nc1ccccc1F	0.3	0.3	-1.4	27.0*	-1.1	4.5
Cc1ccc(-n2nnnc2SCC(=O)c2c(N)n(C3CC3)c(=O)[nH]c2=O)cc1C	-2.2	3.4	1.6	20.8*	1.4	13.5*
CCOC(=O)c1ccc(NC(=O)CSc2nnc(SCc3cccc4ccccc34)s2)cc1	-0.8	-0.1	x	5.8	x	x

Bioassay records: PubChem BioAssay, several laboratories
